# In PubChem BioAssay (NCI):
# About 79,000 compounds went through this panel and 15% of them were active in at least one assay; those are over-represented in the sample as a whole. A number with no mark means an inactive call. Calls of active or inactive are those of the source. Rule as the data show it: active = growth inhibition above about 70%; inactive = the rest.
# Legend:
# [1] = NCI Yeast Anticancer Drug Screen. Data for the rad50 strain (AID 155);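 also: 0% = growth of vehicle-only cultures of the same strain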; conditions: S. cerevisiae rad50 strain growth inhibition, stronger effect = higher value
# Procedure, shortened: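 DNA repair mutant yeast, compound exposure, growth read-out; inhibition is taken relative to vehicle.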
# [2] = NCI Yeast Anticancer Drug Screen. Data for the mec2-1 strain (AID 157); conditions: S. cerevisiae mec2-1 strain, stronger effect = higher value
# Procedure, shortened: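 Yeast mec2-1 mutant treated with compound. Readout: growth inhibition vs vehicle controls.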
# [3] = NCI Yeast Anticancer Drug Screen. Data for the sgs1 mgt1 strain (AID 161);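 also: 0% = growth of cultures given vehicle only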; conditions: S. cerevisiae sgs1 mgt1 strain, stronger effect = higher value
# Procedure, shortened: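 Mutant yeast exposed to compound; growth scored against vehicle-only wells.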
# [4] = NCI Yeast Anticancer Drug Screen. Data for the cln2 rad14 strain (AID 165);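 also: 0% = growth equal to vehicle treated cultures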; conditions: S. cerevisiae cln2 rad14 strain, stronger effect = higher value
# Procedure, shortened: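 cln2 rad14 yeast strain; compound exposure; growth inhibition read vs vehicle controls.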
# [5] = NCI Yeast Anticancer Drug Screen. Data for the bub3 strain (AID 167); conditions: S. cerevisiae bub3 mutant strain, stronger effect = higher value
# Procedure, shortened: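 In this screen, a yeast mutant lacking normal mitotic checkpoint function is challenged with compound. Relative growth versus vehicle gives the inhibition value.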
# [6] = NCI Yeast Anticancer Drug Screen. Data for the mlh1 rad18 strain (AID 175); conditions: S. cerevisiae mlh1 rad18 strain growth inhibition, stronger effect = higher value
# Procedure, shortened: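 Yeast w/ defined DNA-repair lesions; compound exposure; growth vs vehicle controls → % inhibition.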
# [7] = at 5.0 µM (retest, dose inferred, filed as 0.5)
# [8] = at 50.0 µM (retest, dose inferred, filed as 5.0)
SMILES,"growth inhibition [1, 7]","growth inhibition [1, 8]",growth inhibition ([1]; at 50.0 µM),"growth inhibition [2, 7]","growth inhibition [2, 8]",growth inhibition ([2]; at 50.0 µM),"growth inhibition [3, 7]","growth inhibition [3, 8]",growth inhibition ([3]; at 50.0 µM),"growth inhibition [4, 7]","growth inhibition [4, 8]",growth inhibition ([4]; at 50.0 µM),"growth inhibition [5, 7]","growth inhibition [5, 8]",growth inhibition ([5]; at 50.0 µM),"growth inhibition [6, 7]","growth inhibition [6, 8]",growth inhibition ([6]; at 50.0 µM)
CC(=O)C1CCCCC1/C=C/[N+](=O)[O-] (stereo not given),23%,93% (active),99.5% (active),16%,74% (active),99.7% (active),25%,93% (active),99.1% (active),6%,27%,99% (active),30%,91% (active),99.5% (active),42%,97% (active),99.2% (active)
COc1cccc2c1C(=O)c1c(O)c3c(c(O)c1C2=O)CC(O)(C(=O)CO)CC3OC1CC(N)C(I)C(C)O1 (stereo not given),98% (active),98% (active),89.5% (active),98% (active),99% (active),88.8% (active),98% (active),98% (active),85.8% (active),95% (active),98% (active),87.4% (active),98% (active),98% (active),83.8% (active),96% (active),97% (active),91% (active)
CN(NS(=O)(=O)c1cccc([N+](=O)[O-])c1)c1ccccc1,-2%,19%,98.7% (active),9%,6%,98.2% (active),-2%,6%,96.5% (active),5%,16%,95.5% (active),0%,39%,98.8% (active),-10%,41%,98.8% (active)
CC1SC2=NC3=C(c4ccccc4C3=O)C(c3ccc(Cl)cc3)N2C1=O (stereo not given),-3%,75% (active),58.7%,-28%,81% (active),33.8%,-6%,69%,73.2% (active),14%,84% (active),56.3%,-3%,88% (active),51.8%,-17%,91% (active),53.4%
O=C(CC(c1ccccc1)N1CCCCC1)OC1c2ccccc2-c2ccccc21 (stereo not given),-2%,28%,70.1% (active),17%,43%,9.35%,30%,54%,55.8%,0%,23%,54.1%,-1%,24%,70%,35%,56%,55.8%
Cc1cccc2c(C(=O)CBr)cc(-c3ccc(Cl)cc3)nc12,54%,91% (active),95.7% (active),89% (active),93% (active),95.3% (active),96% (active),91% (active),95.2% (active),36%,85% (active),85.8% (active),74% (active),92% (active),95% (active),88% (active),90% (active),95.5% (active)
COc1cccc2c1OC(c1ccc(Cl)cc1)C([N+](=O)[O-])=C2 (stereo not given),94% (active),96% (active),85.7% (active),95% (active),95% (active),89% (active),93% (active),96% (active),87.6% (active),86% (active),95% (active),81.8% (active),97% (active),96% (active),85.5% (active),96% (active),95% (active),84% (active)
Cc1ccc(-c2n[nH]c(=O)n2/N=C\c2ccccc2)cc1,21%,38%,40.9%,18%,25%,21.9%,28%,39%,50.1%,12%,31%,15.2%,4%,23%,23%,17%,44%,59%
Cc1cc(NCCCCCCCCNc2cc(C)nc3cc(N(C)C)ccc23)c2ccc(N(C)C)cc2n1,18%,95% (active),84.9% (active),18%,97% (active),90.5% (active),53%,97% (active),26.5%,24%,97% (active),18.4%,57%,97% (active),32.1%,17%,96% (active),-17.5%
CCCCCCCCCCCCCCCCCC(=O)OC(C)CCC1CCCO1 (stereo not given),4%,-6%,26.4%,1%,0%,12.8%,5%,11%,5.9%,5%,3%,0.1%,1%,-2%,-5.95%,1%,-58%,13%
C1CCC(CCCCc2nn[nH]n2)CC1,0%,98% (active),99.1% (active),-30%,97% (active),99.3% (active),-1%,96% (active),99% (active),0%,99% (active),98.3% (active),-6%,97% (active),99.3% (active),-7%,97% (active),99% (active)
COc1cc(/C=C2\CCc3ccccc3C2=O)ccc1O,-18%,99% (active),89.2% (active),-14%,100% (active),92.2% (active),-28%,99% (active),88% (active),5%,99% (active),90.8% (active),24%,99% (active),91.5% (active),-20%,99% (active),84.3% (active)
CCOC(=O)C(C(=O)OCC)c1ccc([N+](=O)[O-])o1,14%,82% (active),86% (active),-15%,96% (active),86.4% (active),8%,89% (active),89.2% (active),6%,79% (active),81.9% (active),0%,94% (active),87.9% (active),3%,96% (active),82.2% (active)
C#CC(CC)(CC)N=Cc1cc(Cl)cc(Cl)c1O,65%,94% (active),89.2% (active),42%,97% (active),91.8% (active),58%,99% (active),92% (active),41%,72% (active),88.7% (active),51%,66%,90.7% (active),69%,98% (active),90.5% (active)
N#CCCN(C(=S)Nc1ccc(Cl)c(Cl)c1)C1CCCCC1,2%,91% (active),78.9% (active),0%,91% (active),79.7% (active),2%,90% (active),86.3% (active),-1%,83% (active),71.9% (active),2%,88% (active),79.2% (active),3%,90% (active),75.1% (active)
CN(C)C1=NC(N(C)C)=C2C=CC=C12,-3%,49%,66.2%,-2%,51%,43.8%,-4%,34%,33.4%,-3%,40%,72.5% (active),2%,73% (active),82.2% (active),-6%,71% (active),86.8% (active)
O=C(CN1CCCCC1)CC(O)(C(F)(F)F)C(F)(F)F,29%,39%,5.85%,20%,33%,8.45%,10%,20%,6.25%,2%,50%,15.6%,11%,23%,7.5%,31%,34%,77.3% (active)
CCCCCCCCC1(C(=O)OCCN(CC)CC)CCCCC1,8%,99% (active),99.8% (active),0%,100% (active),99.8% (active),36%,99% (active),99.5% (active),13%,100% (active),99.8% (active),22%,99% (active),99.2% (active),12%,98% (active),99.7% (active)
CCc1ccc(C)nc1,-1%,-3%,20.9%,1%,-1%,1.05%,3%,0%,1.1%,0%,3%,0.85%,-2%,-5%,98.7% (active),1%,-2%,-1.05%
O=[N+]([O-])C1C2C=CC(C2)[C@H]1c1ccc(Cl)cc1Cl (stereo not given in full),28%,70% (active),89.5% (active),29%,85% (active),93.2% (active),33%,96% (active),92.2% (active),15%,73% (active),89% (active),52%,93% (active),91.6% (active),37%,89% (active),89.2% (active)
